According to ChEMBL document CHEMBL4888484, “Replenishing the malaria drug discovery pipeline: Screening and hit evaluation of the MMV Hit Generation Library 1 (HGL1) against asexual blood stage Plasmodium falciparum ,using a nano luciferase reporter read-out” (2022):
In all, about 4,800 compounds went through this assay and about 420 (8.8%) showed an effect of 50% or more. What follows is part of a selection rich in strong results, with near analogues and random picks from the rest.

tested on: Plasmodium falciparum; assay: Confirmatory screen in NF54 nanoGlo assay, in single point, at 2uM, 72h; assay type: functional, Erythrocyte; details: timepoint 72 hour

SMILES	% Inhibition [%]
CCN1c2cc(C(=O)Nc3ccc(OC)cc3OC)ccc2C(=O)N2CCCC[C@H]21	8
CC(C)(C)CCS(=O)(=O)N1CCC[C@H]1C1CCCCC1	0
COc1ccc(-c2noc(Cn3c(=O)c4ccccc4n(CC(=O)Nc4cc(Cl)ccc4C)c3=O)n2)cc1	-3
CC(=O)Nc1ccc(NC(=O)CCC(C)C)cc1	-9
CCNC(=O)N1CCCC[C@@]1(C)c1noc(-c2ccc(F)cc2)n1	5
NC(=O)CN1CCC2(CC1)NC(c1ccc(OC(F)(F)F)cc1)=NO2	0
Clc1cc(CN2CC[C@@]3(CCCOC3)C2)ccc1OCCN1CCOCC1	0
O=C(O)c1cc2c(cc1C(=O)Nc1ccc(Cl)cc1)=[O+]c1ccccc1-c1ccccc1[O+]=2	-17
N#CCC(=O)Nc1nc(-c2ccc(Oc3ccccc3)cc2)cs1	-4
Cc1ccccc1S(=O)(=O)N1CCN(c2c(C)n(-c3ccccc3)c(=O)n(C)c2=O)CC1	1
O=C(Cc1ccc(N(Cc2cccc(F)c2)C(=O)C2CCCC2)cc1)NCCN1CCCCC1	54
COc1ccc(-[n+]2c(-c3ccc(-c4ccccc4)cc3)cn3c2COCC3)cc1	66
COc1ccc(CNC(=O)c2cc(C(=O)c3ccc(F)cc3)c[nH]2)cc1	-11
N#CC1CCC(Nc2cnn(-c3ccncc3)c2)CC1 (centres undefined)	5
COc1ccc2c(c1)CCN2S(=O)(=O)c1ccc2c(c1)OCCO2	-4
CN1CCC(Nc2ncnc3c2cnn3C)C1c1ccc(Cl)cc1 (centres undefined)	4
O=S(=O)(NC1CCCCC1)c1ccc(Cl)c(S(=O)(=O)NC2CCCCC2)c1	0
O=C(Cn1cnc2cc3c(cc21)OCCCO3)N1CCc2ccccc21	0
O=C1c2ccccc2[C@@H](Nc2ccc3c(c2)OCCO3)N1c1ccccn1	-17
CC(C)(NCCc1c[nH]c2ccccc12)c1nnnn1Cc1cccnc1	3
CC(=O)c1cccc(S(=O)(=O)N2CCN(C(=O)c3ccc4c(c3)CCC4)CC2)c1	2
Cc1noc(C)c1CC(=O)Nc1cccc(-c2nnco2)c1	3
O=C(NCc1ccco1)[C@H]1CCCN(c2nc3ccccc3n(Cc3ccccc3)c2=O)C1	4
O=C(Cn1c(=O)n(-c2cc(F)cc(F)c2)c(=O)c2sccc21)NCc1ccc2c(c1)OCO2	-9
Cc1c(N=C2NC3(CCCCC3)Cc3ccccc32)c(=O)n(C)n1-c1ccccc1	-1
Cc1oc(-c2ccn[nH]2)cc1S(=O)(=O)Nc1cccc(Cl)c1	52

SMILES	% Inhibition [%]
Cc1cccc(C(=O)ON2C(=O)CCC2=O)c1	-11
CCc1nc(C)nc(N2CCN(C[C@H](O)COc3ccccc3C)CC2)c1Cc1cccc(C)c1	7
O=C(Nc1nc2ccc(F)cc2s1)c1cccc2c(Br)cccc12	-1
Cc1ccc(Oc2ccccc2CNC(=O)[C@@H]2CCC(=O)N2)cc1	-6
Fc1cccc(F)c1CNC[C@@H]1NCCc2ccccc21	-5
O=C(C[C@H]1CCN(C(=O)c2cc(F)ccc2F)C1)NC1CC1	-2
OCCNCc1ccc(Cl)cc1Cl	0
COc1ccc(Cl)cc1C(=O)Nc1cc(C2CC2)nn1-c1nc(C)cc(=O)[nH]1	66
Cc1ccc(S(=O)(=O)c2c(NS(=O)(=O)c3ccc(F)cc3)n(CCc3ccccc3)c3nc4ccccc4nc23)cc1	100
COc1cc(C(=O)NC2CCCCC2)cc2occc12	-8
O=C(C[C@H]1CCN(C(=O)c2ccc(F)cc2)C1)NC1CC1	-11
O=S1(=O)NCCCCN1Cc1ccccc1	-6
COc1cc(NC(=O)CN2C(=O)N[C@](C)(c3ccc4c(c3)OCCO4)C2=O)c(OC)cc1Cl	2
Cc1cc(C#N)cc(C)c1Oc1nc(Nc2ccc(C#N)cc2Br)nc(N)c1Br	-9
O=C(Cn1cccn1)N1CC(c2nc(-c3ncccn3)no2)C1	5
Cn1cccc1C(=O)N1CCCN(S(C)(=O)=O)[C@H]2CCC[C@H]2C(=O)NCC1	0
CCN(CCC1CCN(C(=O)Nc2ccc(OC3CCOCC3)c(C)c2)CC1)CC(C)C	-3
Cc1cnccc1NCCNC1CCN(c2ccc3c(c2)CCC3)CC1	72
Cc1ccc(S(=O)(=O)N2CCC(c3csc(N)n3)CC2)cc1	-9
COC(=O)c1cc(Cl)c(Cl)cc1N	-6
C[C@@](CO)(NC(=O)Nc1cc(-c2ccco2)ccc1F)C1CC1	-4
O=C(Nc1cccnc1)c1ccc(-c2ccc(Cl)c(Cl)c2)o1	91
COc1ccc(S(=O)(=O)N2CCC(c3cc(N)on3)CC2)cc1Cl	46
N#CC(c1ccc(Cl)cc1)N1N=C(c2ccccc2)CC1c1ccccc1 (centres undefined)	4
O=C(O)C1CC=CCC1C(=O)N1CCCCCC1 (centres undefined)	2
Cc1cccc(C(=O)Nc2ccc(N3CCCCCC3)cc2C(=O)O)c1	-10

SMILES	% Inhibition [%]
Cc1cc(C)nc(NCCC[C@H]2CCCCO2)n1	-6
O[C@H]1Cc2ccccc2[C@H]1Nc1nc(-c2ccccn2)nc2c1CCNC2	13
COc1ccc(COC(=O)c2cccnc2C)cn1	-9
CCCNC(=O)C1=Cc2ccccc2OC=C1	-9
CN1CCC(N2CCC(CN(Cc3ccncc3)Cc3c(F)cccc3Cl)CC2)CC1	23
O=C(Nc1cc(NC(=O)c2ccc(F)cc2)cc(Oc2cccnc2)c1)c1ccc(F)cc1	-1
O=C1NC(=O)[C@]2(CCOc3ccc(F)cc32)N1	-3
CC(C)(C)OC(=O)N1C2CCC1CC(CC(=O)NC1CCCC1)C2 (centres undefined)	8
Nc1nc(N2CCN(c3ccc(F)c(Cl)c3)CC2)cc([C@H]2C[C@@H](N)C2)n1	32
CCN(CCO)S(=O)(=O)c1ccc2c(c1)CCO2	-7
CC(C)c1cc(CN(Cc2cc(C(C)C)c(O)c(C(C)C)c2)C2CCCCC2)cc(C(C)C)c1O	96
Cc1ccccc1C(=O)NCC(=O)NCCc1c[nH]c2ccccc12	-7
COc1ccc(C(=O)Cn2nc(C)cc2C)cc1	-4
Cc1nn(-c2nc3ccccc3[nH]2)c2c1[C@@H](c1cccnc1)CC(=O)N2	79
COc1ccc(-c2nn3c(Cc4ccccn4)nnc3s2)cc1OC	4
O=C(NCC1CCCCC1)c1cn[nH]c1-c1ccccc1	-4
COc1cccc(N2C(=O)C[C@]3(CC3(c3ccccc3)c3ccccc3)C2=O)c1	39
c1ccc(-c2nc(C[n+]3ccc4c(c3)CCCC4)cs2)cc1	57
CC[C@@H](CCNS(=O)(=O)c1cn(C(F)F)nc1C)n1ccc(C(F)(F)F)n1	-8
N#Cc1c(-c2ccccc2)cc(-c2ccccc2)nc1S(=O)(=O)Cc1ccccc1	35
c1cc(-c2cn3c(COc4ccc5c(c4)OCO5)nnc3s2)ccn1	3
Cc1nn(C)c(C)c1-c1cc(C(=O)Nc2cc(F)ccc2F)c2c(C)nn(C)c2n1	-5
C[C@@]1(C(=O)NCc2ccccc2)Cn2nc(-c3ccccc3)cc2C(=O)N1c1ccc2c(c1)OCCO2	58
CN1CCC(N2CCN(Cc3ccc4cc(O)ccc4c3)CC2)CC1	46
Cc1c(C)n(C[C@H](O)Cn2c(C(F)(F)F)nc3ccccc32)c2c(Cl)cccc12	-6
c1ccc(N2CCN(CCN[C@H]3CCc4cc5c(cc43)CCC5)CC2)cc1	8

SMILES	% Inhibition [%]
CCn1nccc1CN(C)C(=O)c1cc(C)c(C)s1	5
CCCOc1cccc2c(NC3CCN(CCOC)CC3)ccnc12	22
O=C(O)c1csc(-c2csc(CCN3C(=O)c4ccccc4C3=O)n2)n1	3
COc1ccc(CCc2nnc(NC(=O)Cc3c(C)noc3C)[nH]2)cc1OC	15
COc1ccc(CC(=O)Nc2cc(C)n(-c3cccc(Cl)c3)n2)cc1	81
COc1ccc(C2=NC3(CCN(Cc4ccccc4)CC3)N[C@H](c3cc(Cl)ccc3O)C2)cc1	24
COc1cccc(-c2nc3n(c2C(=O)Nc2cccc(Cl)c2)CCS3(=O)=O)c1	-3
CC(=O)N(CC[C@]1(Cc2ccccc2Cl)CCOC(C)(C)C1)Cc1ccc(F)cc1	0
O=C(C[C@@H]1C=CCC1)Nc1nc(-c2ccc(Cl)cc2)cs1	2
O=C(CCn1ncc2c(Cl)cccc21)NCC1CCCC1	-9
COc1cc(CNCCN2CCOCC2)ccc1OCc1ccc(C)cc1	-1
CC(C)c1cnc(NCCCC[C@H]2CCCO2)nc1	-2
COc1ccccc1-n1c(=O)n(C2CCCC2)c(=O)c2c1ncn2Cc1ccccc1Cl	37
NC(=O)C1CCN(CCC(=O)N2CCc3cc4ccc3[C@@H]2c2cccc(c2)OCCCNC(=O)c2cc(ccc2O)O4)CC1	96
CC(C)c1cccc(CN2C(=O)N[C@]3(CC(C)(C)OC3(C)C)C2=O)n1	-6
O[C@@]1(CN2CCC(COc3ccc4c(c3)CCC4)CC2)CCCNC1	52
COc1ccc(-n2ncc(Oc3cccc(C)c3)c(Nc3cccc(C(=O)NCc4ccc(F)cc4)c3)c2=O)cc1	50
COCCN1C(=O)C[C@H](Nc2ccc3c(c2)CCC3)C1=O	1
Cc1ccc(S(=O)(=O)Cc2nc(-c3ccc(C(=O)NCc4ccc(C)o4)cc3)oc2C)cc1	-18
C#CCN1C(=O)N[C@@](CC)(C(C)C)C1=O	10
O=C(Cc1c(Cl)cccc1Cl)N1CC[C@]2(CCOC2)C1	-8
CCc1cc(=O)[nH]c(-n2nc(C3CC3)cc2NC(=O)C2CCCCC2)n1	88
CC1=CC(=[N+](CCO)CCO)C=C/C1=C(\c1ccc(N(CCO)CCO)cc1C)c1ccccc1Cl	91
N#Cc1nc2c(C#N)c(N)n(CCc3ccccc3)c2nc1C#N	87
CC(C)(C)OC(=O)N1CCCC(C(O)C(F)(F)F)C1 (centres undefined)	6
Cc1ncccc1C(=O)Nc1cccc(Oc2cccnn2)c1	1
